This is an account of results in PubChem BioAssay (Tox21).

The structures appear in SMILES notation. Values joined by “and” are separate entries in the source; they are usually repeats but may differ in a detail not shown here. Equal values may be shown once. Inconclusive results are not listed. Entries that show only a call come without a potency. Active and inactive are the calls of the source. Calls come from the whole dose curve; as a rule, active = well fitted activation curve with a large enough effect in the repeat runs; inconclusive = weak or mixed curves, or effect the other way; inactive = no such curve, though single readings can be large or run the other way.
Potency is the fitted concentration of half-maximal effect.

The nature of this test: qHTS assay to identify small molecule agonists of the retinoic acid receptor (RAR) signaling pathway (AID 1159553). The following applies: C3RL4 RARE luciferase reporter, agonist, 6 h; series mostly up to 73.3 µM. The source says:
National Center for Advancing Translational Sciences [NCATS] NIH Chemical Genomics Center [NCGC] U.S. Environmental Protection Agency [EPA] National Institutes of Environmental Health Sciences [NIEHS] National Toxicology Program [NTP] Assay overview: All-trans Retinoic acid (atRA) is the potent natural metabolite of retinol and plays an important role in normal embryonic development and maintenance of cellular phenotype in adult animals. atRA is the activating ligand for the retinoic acid receptors (RARs) which form heterodimers with retinoid X receptors (RXRs) on the retinoic acid response element (RARE). Through activation of the RAR/RXRs nuclear receptors, atRA regulates the transcription of a large number of protein-coding genes and regulatory RNAs. Intracellular levels of atRA are controlled by the retinol signaling pathway (RSP) that regulates the biosynthesis and catabolism of atRA to maintain physiological levels. Chemicals that interfere with the RSP can cause abnormal intracellular levels of atRA and therefore are potential developmental toxicants. To assess compounds for the potential adverse effect on embryonic development through interfering with retinol signaling, a cell-based RARE luciferase reporter gene assay was used. C3RL4 cell line (OARSA/CFSAN/FDA, Laurel, MD) was used to screen Tox21 10K compound library for identifying activators of the RSP.
Assay Protocol Summary: C3RL4 cells were seeded at 1,000/well in 5 uL of assay medium into white solid 1,536-well tissue culture plates (Greiner Bio-One North America Inc. Monroe, NC) using a Multidrop Combi (Thermo Scientific, Waltham, MA) dispenser. After incubation at 37 C and 5% CO2 for an overnight, 23 nL of compounds dissolved in DMSO, positive control or DMSO only were transferred by a Pintool station (Kalypsys, San Diego, CA). After 6 hr incubation at 37 C and 5% CO2, 5 uL of Amplite Luciferase reagent (AAT Bioquest Inc. Sunnyvale, CA) was added to each assay plate using a Flying Reagent Dispenser (FRD) (Aurora Discovery, San Diego, CA). Luminescence was quantified on a ViewLux plate reader (PerkinElmer, Waltham, MA) after 30 min incubation at room temperature.
As for `COC(=O)c1ccc(O)cc1`, the Potency entry was “inactive”.

As for `C=C(C)C(N)=O`, the Potency result was “inactive”.

Turning to `C=CC(=O)NC(C)(C)CS(=O)(=O)O`, the Potency result is “inactive”.

For the molecule `COc1ccc(C(=O)c2ccccc2)c(O)c1`, the Potency was 61.1 µM (active) and 23.7 µM (active).

For `CCCCCCCCCCCCCCCCCC(=O)OCC(O)CO` (stereo not given), the Potency entry is “inactive”.

Turning to `CCOCCO`, the Potency entry was “inactive”.

As to `CN/C(=C\[N+](=O)[O-])NCCSCc1ccc(CN(C)C)o1`, the Potency entry is “inactive”.

With `C=CCOC(=O)CC(C)C`, the Potency entry is “inactive”.

`Nc1ccc(N=Nc2ccccc2)c(N)n1`: the Potency was 1.23 µM (active) and 969 nM (active) and 2.37 µM (active).

Regarding `c1ccc2[nH]c(-c3cscn3)nc2c1`, the Potency was 8.69 µM (active) and 2.43 µM (active) and 5.31 µM (active).

Take `CO[C@H]1C=CO[C@@]2(C)Oc3c(C)c(O)c4c(O)c(c(/C=N/N5CCN(C)CC5)c(O)c4c3C2=O)NC(=O)/C(C)=C\C=C[C@H](C)[C@H](O)[C@@H](C)[C@@H](O)[C@@H](C)[C@H](OC(C)=O)[C@@H]1C`: the Potency entry was “inactive”.

`CC(=O)Oc1ccccc1C(=O)O`: the Potency entry was “inactive”.

`C=C(C)OC(C)=O`: the Potency result is “inactive”.

Take `COc1cc(C=O)ccc1O`: the Potency entry was “inactive”.

As to `O=c1c(-c2ccc(O)cc2)coc2cc(O)cc(O)c12`, the Potency was 1.9 µM (active) and 1.37 µM (active) and 2.37 µM (active).

For `COc1cc(O)c(C(=O)c2ccccc2)cc1S(=O)(=O)O`, the Potency entry was “inactive”.

`CCCCC/C(C=O)=C\c1ccccc1`: the Potency result is “inactive”.

`CC(=O)CCC(C)C`: the Potency result is “inactive”.

Regarding `CCCCOC(=O)CCCCCCCCC(=O)OCCCC`, the Potency entry is “inactive”.

Take `O=C(O)CN(CC(=O)O)CC(=O)O`: the Potency entry was “inactive”.

With `O=c1cc[nH]c(=O)[nH]1`, the Potency result was “inactive”.

For `CCCCOCCOCCSC#N`, the Potency entry was “inactive”.

As for `Cc1cccc(C)c1O`, the Potency result is “inactive”.

For the molecule `CCN(CC)CCOC(=O)c1ccc(N)cc1`, the Potency entry is “inactive”.

Consider `CC1(C)O[C@@H]2[C@@H](CO[C@@]3(COS(N)(=O)=O)OC(C)(C)O[C@@H]23)O1`, for which the Potency result is “inactive”.

On to `N[C@@H](Cc1c[nH]c2ccc(O)cc12)C(=O)O`, for which the Potency entry was “inactive”.

In the case of `Cn1cnc2c1c(=O)[nH]c(=O)n2C`, the Potency entry is “inactive”.

As for `Cc1cnc(NC(=O)C2=C(O)c3ccccc3S(=O)(=O)N2C)s1`, the Potency entry is “inactive”.

Take `N[C@@H](Cc1c[nH]c2ccccc12)C(=O)O`: the Potency entry was “inactive”.

On to `CCCCOCCOCCOC(C)=O`, for which the Potency result was “inactive”.

For `NC(=O)NO`, the Potency result was “inactive”.

With `Cc1cccc2ccccc12`, the Potency entry was “inactive”.

On to `CC1=C(/C=C/C(C)=C/C=C/C(C)=C/C(=O)O)C(C)(C)CCC1`, for which the Potency was 19.4 nM (active) and 9.7 nM (active) and 84.1 nM (active).

With `CCN1CCCC1=O`, the Potency entry was “inactive”.

For `NC(N)=NC(N)=NCCc1ccccc1`, the Potency result is “inactive”.

On to `CC1=NN(c2ccccc2)C(=O)C1`, for which the Potency entry is “inactive”.

In the case of `C[C@]12CC[C@@H]3c4ccc(O)cc4C[C@@H](CCCCCCCCCS(=O)CCCC(F)(F)C(F)(F)F)[C@H]3[C@@H]1CC[C@@H]2O` (stereo not given in full), the Potency result is “inactive”.

For `COC1=CC(=O)C[C@@H](C)[C@]12Oc1c(Cl)c(OC)cc(OC)c1C2=O`, the Potency entry was “inactive”.

As to `CCn1cc(C(=O)O)c(=O)c2ccc(C)nc21`, the Potency result is “inactive”.

Take `O=C(OCc1ccccc1)c1ccccc1`: the Potency was 2.43 µM (active) and 29.8 µM (active).
